Experimental data from ChEMBL document CHEMBL3988442, “University of Dundee, Small-Polar-MMV Screening Library” (2021).
About 300 (0.45%) of roughly 67,000 compounds showed an effect of 50% or more. The sample as a whole holds a higher share of strong results than the screen did.

molecular target: Polyketide synthase Pks13 (Mycobacterium tuberculosis (strain ATCC 25618 / H37Rv)) (UniProt I6X8D2); assay: Mycobacterium tuberculosis Polyketide synthase 13 Thioesterase (PKS13); assay type: functional; parameters: scale not given: in the data most compounds retested in dose-response had high values; details: 30 µM
Sequence (I6X8D2 whole entry): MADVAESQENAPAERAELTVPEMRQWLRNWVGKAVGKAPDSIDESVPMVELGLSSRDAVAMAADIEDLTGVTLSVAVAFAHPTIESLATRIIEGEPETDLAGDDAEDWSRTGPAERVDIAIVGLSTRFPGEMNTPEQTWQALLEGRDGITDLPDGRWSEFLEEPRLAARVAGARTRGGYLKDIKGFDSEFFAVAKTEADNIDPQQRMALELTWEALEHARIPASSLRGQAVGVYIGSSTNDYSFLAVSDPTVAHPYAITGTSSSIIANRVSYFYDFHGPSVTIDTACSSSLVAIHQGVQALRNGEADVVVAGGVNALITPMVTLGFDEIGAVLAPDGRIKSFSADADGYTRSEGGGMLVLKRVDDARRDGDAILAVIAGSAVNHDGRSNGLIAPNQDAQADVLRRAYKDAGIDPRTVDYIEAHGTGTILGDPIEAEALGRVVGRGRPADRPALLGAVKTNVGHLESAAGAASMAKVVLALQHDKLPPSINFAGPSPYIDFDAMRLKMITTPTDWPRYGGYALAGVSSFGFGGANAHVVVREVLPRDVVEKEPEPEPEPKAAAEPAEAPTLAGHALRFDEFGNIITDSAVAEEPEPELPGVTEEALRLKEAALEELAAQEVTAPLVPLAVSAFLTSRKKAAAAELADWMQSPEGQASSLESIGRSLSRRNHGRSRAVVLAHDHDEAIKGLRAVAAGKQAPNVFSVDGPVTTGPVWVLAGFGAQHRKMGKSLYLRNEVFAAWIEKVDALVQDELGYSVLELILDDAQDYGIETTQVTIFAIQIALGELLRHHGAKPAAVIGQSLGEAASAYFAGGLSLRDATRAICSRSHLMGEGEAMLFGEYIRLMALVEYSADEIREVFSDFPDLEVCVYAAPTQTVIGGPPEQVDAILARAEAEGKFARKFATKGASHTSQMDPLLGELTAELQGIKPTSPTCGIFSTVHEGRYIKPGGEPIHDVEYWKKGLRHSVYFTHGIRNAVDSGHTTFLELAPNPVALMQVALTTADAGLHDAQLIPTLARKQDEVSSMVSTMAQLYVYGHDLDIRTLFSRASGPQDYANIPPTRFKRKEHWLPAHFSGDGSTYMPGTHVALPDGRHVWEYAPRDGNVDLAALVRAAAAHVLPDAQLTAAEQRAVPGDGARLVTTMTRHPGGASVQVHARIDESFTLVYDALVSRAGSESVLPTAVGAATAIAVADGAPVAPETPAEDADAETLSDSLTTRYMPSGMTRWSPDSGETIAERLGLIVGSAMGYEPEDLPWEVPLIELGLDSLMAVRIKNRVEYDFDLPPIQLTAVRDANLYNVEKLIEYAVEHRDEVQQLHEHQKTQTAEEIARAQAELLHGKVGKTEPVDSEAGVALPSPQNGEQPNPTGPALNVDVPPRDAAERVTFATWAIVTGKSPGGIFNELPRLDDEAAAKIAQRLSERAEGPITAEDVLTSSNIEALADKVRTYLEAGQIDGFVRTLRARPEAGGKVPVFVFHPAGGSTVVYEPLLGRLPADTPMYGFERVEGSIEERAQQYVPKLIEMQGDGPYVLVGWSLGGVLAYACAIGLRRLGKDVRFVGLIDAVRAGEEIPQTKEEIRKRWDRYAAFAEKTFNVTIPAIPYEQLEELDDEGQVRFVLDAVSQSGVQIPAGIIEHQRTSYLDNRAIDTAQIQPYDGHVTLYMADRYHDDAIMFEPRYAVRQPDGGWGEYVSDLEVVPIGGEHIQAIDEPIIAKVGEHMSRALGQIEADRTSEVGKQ

Compound | Percent Effect
COCc1nc(C(=O)N2CCCC2c2ccncc2)cs1 (stereo unspecified) | -19.5%
CCN(Cc1ccccc1)C(=O)c1cc(C2CCCN2C)ccn1 (stereo unspecified) | -15.7%
CC(C)(NC(=O)c1ccc(-c2ccc(F)cc2)s1)C(N)=O | -17.8%
CC(=O)NCCNC(=O)c1sc(-c2ccc(Cl)cc2)nc1C | -15.5%
CNC(=O)c1cc2c(nc1NCC1CC1)CCN(S(=O)(=O)C1CC1)CC2 | -32.9%
Cc1csc(CCNCc2cnc3c(c2)c(C)nn3C)n1 | -13.2%
O=C(c1ccc(O)cc1)N1C[C@@H]2OCCN(c3ncccn3)[C@@H]2C1 | -11.4%
CCCNC(=O)CCNc1cncc(-n2nc(C)cc2C)n1 | 52%
CNC(=O)[C@@]12CCO[C@@H]1CCN(S(=O)(=O)c1ccccc1F)C2 | 16.9%
O=C(c1ccco1)N1C[C@@H]2CCN(c3cccnc3)C[C@@H]2C1 | 18.9%
COc1cc(N2C[C@@H]3CC[C@H](C2)N(CC2CCC2)C3=O)ncn1 | -4.75%
CC(C)c1cc(CN2CCNCC2)no1 | 18.9%
c1ccc(CCCN2CC[C@H](c3nnc(-c4cccnc4)o3)C2)cc1 | -20%
CN1CCC(NC(=O)c2cc(Br)cc(Cl)c2O)C1=O (stereo unspecified) | 11.6%
Cc1cccc(OC2CCN(c3ccc(C#N)cn3)CC2)n1 | 22.3%
CCOc1c(Cl)cc(/C=C/c2ncc(C(=O)O)s2)cc1OC | 23.8%
c1ccc(CCCN2CC[C@H](c3nnc(-c4ccccc4)o3)C2)cc1 | 96.4%
Cc1ccnc(NC(=O)c2ccc(Cl)o2)c1 | -6.1%
COc1ccc2[nH]c(C[C@@H]3C[C@@H](C(C)C)[C@H](CN(C)C)C=C3C)nc2c1 | 1.51%

Compound | Percent Effect
CNc1ncc(CN(C)C(=O)c2cccc(-n3cccn3)c2)cn1 | -5.61%
O=C1CCCN1Cc1ncn2c1CN(C(=O)NC1CCCC1)CCC2 | 60.1%
Cc1ncc(CNCC(C)O)c2cc(C(=O)c3ccc(Br)cc3)oc12 (stereo unspecified) | 53.8%
Cc1cccn2c(=O)cc(CSCC(=O)Nc3nnc(C(C)C)s3)nc12 | 98.2%
Cc1c(C(=O)N2CCC2)nnn1-c1ccc2ncccc2c1 | -7.58%
O=C(c1ccoc1)N1CC[C@@H]2O[C@@H](COCc3ccncc3)CC[C@@H]21 | -10.6%
CN(C)S(=O)(=O)N1CC[C@]2(O)CCN(c3ncccn3)C[C@@H]2C1 | 5.3%
Fc1cnc(N2CC[C@@H](N3CCOCC3)[C@@H]2Cc2ccccc2)nc1 | -4.97%
CNC(=O)c1cc2c(nc1NCC1CC1)CCN(c1ncccn1)CC2 | 9.04%
Cc1cc(C(=O)NCc2cc(C)oc2C)no1 | 59.4%
CCOc1cccc(CNc2cncc(-n3cccn3)n2)c1 | -63.1%
O=C([C@H]1COC[C@H]2CN(C3CCOCC3)C[C@H]21)N1CCCCO1 | -4.79%
O=C(c1cc2cc(F)ccc2[nH]1)N1CCC(Nc2cccnn2)CC1 | -12.9%
CCc1ccc(S(=O)(=O)NCC2CCN(c3cnccn3)CC2)s1 | 56.2%
Cc1ccc(CC(=O)N2CC[C@@H]3NC(=O)CC[C@@H]32)cc1 | -1.54%
CCn1cc(-c2cc(C(F)F)n3nc(CC(=O)O)nc3n2)cn1 | 62.5%
O=C1CO[C@H]2CN(C3CCOCC3)C[C@H]2N1Cc1ccc(F)cc1 | 18.6%
Cc1nnc([C@H]2CC[C@@H]3[C@@H](CCN3Cc3c(C)noc3C)O2)o1 | -7.83%
CC(C)Nc1nc2c(cc1C(=O)NCC1CC1)CCN(CC1CC1)CC2 | 69.4%

Compound | Percent Effect
COCCCNC(=O)c1cn(C(C)(C)C)c2ncccc12 | 0.73%
Cc1cnc(N2CC[C@H]3[C@@H]2CCC(=O)N3c2ccccc2)nc1 | -48.4%
Fc1cnc(N2C[C@@H](OCC3CCOCC3)[C@H]3OCCC[C@H]32)nc1 | -17.1%
Cc1ccc([C@]2(O)CC[C@H]3CN(Cc4cccc(Cl)c4Cl)C[C@H]32)nc1 | -77.5%
Cc1ccc2nc(C(=O)N(C)[C@@H]3CC[C@@H](N4CCCC4)[C@@H]3O)cn2c1 | 61.6%
OCC1(CCOc2ccccc2)CCN(c2ccc(Cl)cn2)CC1 | 43.4%
O=C1C[C@H]2[C@H](CCN2C(=O)c2cc[nH]n2)N1Cc1cccnc1 | -24.8%
O=C(Nc1cc(CSCCO)ccn1)c1ccc(Cl)o1 | 62%
CCOCCC(=O)N1C[C@H]2CC[C@@H]1CN(c1ncccn1)C2 | -26.3%
CCc1n[nH]c(C2CN(C(=O)c3nc(C)n4ccccc34)CCO2)n1 (stereo unspecified) | 83%
COc1ccc(NC(=O)Cn2c(=O)nc(N)c3cc(C)sc32)cc1 | -1.59%
Cc1ccc(-c2noc(CC[C@@H]3CCCN4CCCC[C@H]34)n2)nn1 | -24.6%
CN(C)C[C@H]1OC[C@@H]2CCN(C(=O)NCc3cccc(F)c3)C[C@@H]21 | -18.3%
COc1cccc(C(=O)N2CCc3c(nc(N)[nH]c3=O)C2)c1C | 79.5%
O=S(=O)(C1CC1)N1CCO[C@@H]2CN(Cc3ccco3)C[C@@H]2C1 | -22.6%
Cc1cccc(N2CC[C@@H]3CN(C(=O)c4ccco4)CCO[C@@H]3C2)n1 | -34.3%
COc1ccc(OC)c(C(=O)N2C[C@H]3CC[C@@H]2CN(C)C3)c1 | 2.2%
CC(C)(CO)CCCNC(=O)NC1(C)Cc2ccccc2C1 | 0.272%
